Measured potencies and affinities stand elsewhere. Activity calls are given as the source filed them.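 How the source made its calls: active means compounds lowering ATP signal whose fitted half-maximal concentration is at most twice the top tested dose; inconclusive means flat fit with 30 to 70% loss, or bad fit; inactive means the rest.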

Data on 5 compounds can be found in PubChem BioAssay AID624364 (Broad Institute, 2012).

This test in a line: cytotoxicity in MITF-independent A375 cells – cell-based, CellTiter-Glo luminescence, dry powder, set 4, counter-screen for MITF inhibitor project, dose response (AID 624364). As to conditions: CellTiter-Glo ATP luminescence, 24 h; series mostly up to 35 µM; activity change, negative = viability loss: at the top concentration. A general note: In ATP-based viability assays light output follows the ATP content of the culture.
`COc1ccc(C2=C(NC(=O)c3ccc(OC)cc3-c3cccc(OC)c3)C(=O)c3ccccc3C2=O)cc1`: the “activity change, negative = viability loss” value is -0.494% (inactive). To `C=CCNC1=C(NCC=C)C(=O)c2ccccc2C1=O` belongs 5.25% (inactive); to `CN1CCN(C2=C(NS(=O)(=O)c3cccs3)C(=O)c3ccccc3C2=O)CC1`, 11.9% (inactive); to `O=C(NC1=C(N2CCN(c3ccccc3)CC2)C(=O)c2ccccc2C1=O)c1ccccc1`, -4.59% (inactive).

Regarding `C=CCNC1=C(NCCCN2CCOCC2)C(=O)c2ccccc2C1=O`, the “activity change, negative = viability loss” value was 0.041% (inactive).
